The nature of test [1]: NCI Yeast Anticancer Drug Screen. Data for the rad50 strain (AID 155).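 Note: 0% = growth of vehicle-only cultures of the same strain.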 The note with it: S. cerevisiae rad50 strain growth inhibition, hits give high values. Put shortly: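 Relative growth inhibition (compound vs vehicle) was measured in yeast with a defined repair-gene alteration.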
Test [2] can be described thus: NCI Yeast Anticancer Drug Screen. Data for the mec2-1 strain (AID 157). To be noted: S. cerevisiae mec2-1 strain, hits give high values. In a few lines:
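Readout is yeast growth inhibition, normalised to vehicle-treated controls, in the mec2-1 strain exposed to compound.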

Test [3] is described as follows: NCI Yeast Anticancer Drug Screen. Data for the sgs1 mgt1 strain (AID 161).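 Note: 0% = growth of cultures given vehicle only.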 The note with it: S. cerevisiae sgs1 mgt1 strain, hits give high values. In a few lines: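 Growth of a repair-deficient yeast mutant was monitored after compound treatment and expressed as inhibition relative to vehicle-treated cultures.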
The nature of test [4]: NCI Yeast Anticancer Drug Screen. Data for the cln2 rad14 strain (AID 165).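 Note: 0% = growth equal to vehicle treated cultures.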 The note with it: S. cerevisiae cln2 rad14 strain, hits give high values. In a few lines:
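Relative to vehicle controls, growth inhibition of compound-treated cln2 rad14 yeast was recorded.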

Test [5] in a line: NCI Yeast Anticancer Drug Screen. Data for the bub3 strain (AID 167). To be noted: S. cerevisiae bub3 mutant strain, hits give high values. In a few lines: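 Screening used yeast with an engineered genetic alteration affecting cell cycle control. Compound-exposed cultures were compared with vehicle cultures, and reduced growth was taken as inhibition.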
The nature of test [6]: NCI Yeast Anticancer Drug Screen. Data for the mlh1 rad18 strain (AID 175). To be noted: S. cerevisiae mlh1 rad18 strain growth inhibition, hits give high values. In a few lines: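 Test agents were incubated with a yeast strain of defined genotype (DNA damage repair defect). Inhibition of growth was derived by comparison with vehicle-exposed cultures.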
The mark [7] stands for this setting: at 5.0 µM (retest, dose inferred, filed as 0.5).
The mark [8] stands for this setting: at 50.0 µM (retest, dose inferred, filed as 5.0).

SMILES strings stand for the structures. The panel holds about 79,000 compounds, 15% with a hit somewhere; the sample as a whole holds those more often. Values without a mark were called inactive. Calls of active or inactive are those of the source. Cut-off read from the data, not from the text of the source: active = growth inhibition above about 70%; inactive = the rest.

For `Cn1nc(-c2ccccc2NC(=O)C(F)(F)F)c(=O)n(C)c1=S`, the growth inhibition in test [1] (setting [7]) is -3%; in test [1] (setting [8]), 37%; in test [1] (at 50.0 µM), 56.9%; in test [2] (setting [7]) it was 3%; in test [2] (setting [8]) it was 21%; in test [2] (at 50.0 µM), 43.9%. For the same molecule, the growth inhibition in test [3] (setting [7]) is 14%; in test [3] (setting [8]) it was 25%; in test [3] (at 50.0 µM), 50.5%; in test [4] (setting [7]), -3%; in test [4] (setting [8]), 14%; in test [4] (at 50.0 µM) it was 33.6%. For the same molecule, the growth inhibition is 4% in test [5] (setting [7]); 27% in test [5] (setting [8]); 27.7% in test [5] (at 50.0 µM); 0% in test [6] (setting [7]); 34% in test [6] (setting [8]); 73.9% (active) in test [6] (at 50.0 µM).

Turning to `N#C/C(=C\c1ccc(Cl)cc1Cl)C(N)=S`, the growth inhibition in test [1] (setting [7]) is -3%; in test [1] (setting [8]) it was 78% (active); in test [1] (at 50.0 µM) it was 94.7% (active); in test [2] (setting [7]), -4%; in test [2] (setting [8]), 88% (active); in test [2] (at 50.0 µM) it was 95.2% (active). For the same molecule, the growth inhibition was -2% in test [3] (setting [7]); 93% (active) in test [3] (setting [8]); 98.5% (active) in test [3] (at 50.0 µM); -12% in test [4] (setting [7]); 82% (active) in test [4] (setting [8]); 86.8% (active) in test [4] (at 50.0 µM). Moreover, the growth inhibition in test [5] (setting [7]) was -9%; in test [5] (setting [8]), 79% (active); in test [5] (at 50.0 µM) it was 89.1% (active); in test [6] (setting [7]) it was -11%; in test [6] (setting [8]) it was 93% (active); in test [6] (at 50.0 µM), 95.7% (active).

Regarding `COc1cccc2c1C(=O)c1c(O)c3c(c(O)c1C2=O)CC(O)(C(C)=O)CC3OC1CC(NCC2(O)OCC(O)C(O)C2O)C(O)C(C)O1` (configuration not stated), the growth inhibition was 54% in test [1] (setting [7]); 98% (active) in test [1] (setting [8]); 85.2% (active) in test [1] (at 50.0 µM); 33% in test [2] (setting [7]); 98% (active) in test [2] (setting [8]); 86.5% (active) in test [2] (at 50.0 µM). For the same molecule, the growth inhibition was 38% in test [3] (setting [7]); 98% (active) in test [3] (setting [8]); 79.8% (active) in test [3] (at 50.0 µM); 38% in test [4] (setting [7]); 94% (active) in test [4] (setting [8]); 73.3% (active) in test [4] (at 50.0 µM). Besides, the growth inhibition was 27% in test [5] (setting [7]); 98% (active) in test [5] (setting [8]); 83.2% (active) in test [5] (at 50.0 µM); 62% in test [6] (setting [7]); 97% (active) in test [6] (setting [8]); 87.9% (active) in test [6] (at 50.0 µM).

`NC(=S)N/N=C1\CCCCc2ccccc21`: the growth inhibition is 5% in test [1] (setting [7]); 85% (active) in test [1] (setting [8]); 85.7% (active) in test [1] (at 50.0 µM); -19% in test [2] (setting [7]); 83% (active) in test [2] (setting [8]); 89.5% (active) in test [2] (at 50.0 µM). The growth inhibition in test [3] (setting [7]) is 4%; in test [3] (setting [8]), 87% (active); in test [3] (at 50.0 µM) it was 83.8% (active); in test [4] (setting [7]), 13%; in test [4] (setting [8]), 80% (active); in test [4] (at 50.0 µM) it was 83.8% (active). Further, the growth inhibition in test [5] (setting [7]) is 17%; in test [5] (setting [8]), 88% (active); in test [5] (at 50.0 µM), 79.1% (active); in test [6] (setting [7]) it was 5%; in test [6] (setting [8]), 91% (active); in test [6] (at 50.0 µM), 84.2% (active).

Take `CC(C)(C)N=C=NC(c1ccccc1)(c1ccccc1)c1ccccc1`: the growth inhibition in test [1] (setting [7]) is -3%; in test [1] (setting [8]), -21%; in test [1] (at 50.0 µM) it was -1.9%; in test [2] (setting [7]), -9%; in test [2] (setting [8]) it was -7%; in test [2] (at 50.0 µM), -6.1%. Moreover, the growth inhibition in test [3] (setting [7]) is -6%; in test [3] (setting [8]), -24%; in test [3] (at 50.0 µM) it was 2.45%; in test [4] (setting [7]) it was -1%; in test [4] (setting [8]), -18%; in test [4] (at 50.0 µM) it was 42.5%. The growth inhibition in test [5] (setting [7]) was -6%; in test [5] (setting [8]), -22%; in test [5] (at 50.0 µM), 4.5%; in test [6] (setting [7]) it was 11%; in test [6] (setting [8]), 1%; in test [6] (at 50.0 µM), -3.25%.

`Clc1nc(Cl)c(Cl)c(-c2ccccc2)n1`: the growth inhibition in test [1] (setting [7]) is 35%; in test [1] (setting [8]) it was 75% (active); in test [1] (at 50.0 µM) it was 90.3% (active); in test [2] (setting [7]), 29%; in test [2] (setting [8]), 70% (active); in test [2] (at 50.0 µM), 92.7% (active). For the same molecule, the growth inhibition was 18% in test [3] (setting [7]); 77% (active) in test [3] (setting [8]); 89% (active) in test [3] (at 50.0 µM); 17% in test [4] (setting [7]); 73% (active) in test [4] (setting [8]); 84.8% (active) in test [4] (at 50.0 µM). The growth inhibition is 12% in test [5] (setting [7]); 86% (active) in test [5] (setting [8]); 85% (active) in test [5] (at 50.0 µM); 55% in test [6] (setting [7]); 77% (active) in test [6] (setting [8]); 87.3% (active) in test [6] (at 50.0 µM).

For `NNC(=O)N/N=C(\CC1(O)C(=O)Nc2c(Cl)ccc(Cl)c21)c1ccc(F)cc1` (configuration not stated), the growth inhibition in test [1] (setting [7]) was 79% (active); in test [1] (setting [8]), 91% (active); in test [1] (at 50.0 µM), 56.4%; in test [2] (setting [7]) it was 50%; in test [2] (setting [8]) it was 80% (active); in test [2] (at 50.0 µM), 39.5%. The growth inhibition in test [3] (setting [7]) is 72% (active); in test [3] (setting [8]) it was 85% (active); in test [3] (at 50.0 µM) it was 37.4%; in test [4] (setting [7]), 64%; in test [4] (setting [8]), 74% (active); in test [4] (at 50.0 µM) it was 2.75%. Besides, the growth inhibition in test [5] (setting [7]) is 70% (active); in test [5] (setting [8]), 80% (active); in test [5] (at 50.0 µM) it was 21.9%; in test [6] (setting [7]), 57%; in test [6] (setting [8]) it was 73% (active); in test [6] (at 50.0 µM) it was 50.3%.

As to `CCOC(=O)C(NC(C)=O)[CH](c1ccc(OC)cc1)[Sn]([c]1ccccc1)([c]1ccccc1)[c]1ccccc1` (configuration not stated), the growth inhibition is 99% (active) in test [1] (setting [7]); 99% (active) in test [1] (setting [8]); 48.6% in test [1] (at 50.0 µM); 99% (active) in test [2] (setting [7]); 99% (active) in test [2] (setting [8]); 58.1% in test [2] (at 50.0 µM). For the same molecule, the growth inhibition is 99% (active) in test [3] (setting [7]); 99% (active) in test [3] (setting [8]); 48.2% in test [3] (at 50.0 µM); 98% (active) in test [4] (setting [7]); 99% (active) in test [4] (setting [8]); 99% (active) in test [4] (at 50.0 µM). The growth inhibition in test [5] (setting [7]) was 99% (active); in test [5] (setting [8]) it was 98% (active); in test [5] (at 50.0 µM) it was 47.4%; in test [6] (setting [7]), 99% (active); in test [6] (setting [8]), 99% (active); in test [6] (at 50.0 µM), 85.4% (active).

For `O=C(O)c1ccc(CSc2ccc(Cl)cc2)cc1`, the growth inhibition in test [1] (setting [7]) is -4%; in test [1] (setting [8]) it was 0%; in test [1] (at 50.0 µM), 52%; in test [2] (setting [7]), -2%; in test [2] (setting [8]), 19%; in test [2] (at 50.0 µM), 10.4%. In addition, the growth inhibition in test [3] (setting [7]) is 11%; in test [3] (setting [8]) it was 36%; in test [3] (at 50.0 µM), 51.3%; in test [4] (setting [7]), -7%; in test [4] (setting [8]) it was -15%; in test [4] (at 50.0 µM), 36.7%. The growth inhibition was -6% in test [5] (setting [7]); 39% in test [5] (setting [8]); 18.7% in test [5] (at 50.0 µM); 0% in test [6] (setting [7]); 17% in test [6] (setting [8]); 71.3% (active) in test [6] (at 50.0 µM).
